Measurements: PubChem BioAssay (NCI)
The panel holds about 79,000 compounds, 15% with a hit somewhere; the sample as a whole holds those more often. The source made the active and inactive calls. No stated cut-off is given here; in the data, active means growth inhibition above about 70%; inactive means the rest.

Tests used:
[1] = NCI Yeast Anticancer Drug Screen. Data for the rad52 strain (AID 147);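 further: 0% = growth of vehicle-treated control cultures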; conditions: S. cerevisiae rad52 mutant growth inhibition, stronger effect = higher value
Method in brief: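 Yeast strain carrying a DNA damage repair alteration was exposed to test compounds. Growth inhibition was measured relative to vehicle-treated controls.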

[2] = NCI Yeast Anticancer Drug Screen. Data for the rad50EPP+ strain (AID 151);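 further: 0% = growth of vehicle-treated control cultures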; conditions: S. cerevisiae rad50 mutant strain, stronger effect = higher value
Method in brief: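 Yeast strain carrying rad50 alteration (rad50EPP+) exposed to compounds; growth inhibition measured relative to vehicle-treated controls.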

[3] = NCI Yeast Anticancer Drug Screen. Data for the mgt1 strain (AID 153); conditions: S. cerevisiae mgt1 mutant growth inhibition, stronger effect = higher value
Method in brief: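 Yeast mgt1 strain (DNA repair/cell-cycle alteration panel) exposed to compounds; growth inhibition measured relative to vehicle-treated controls.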

[4] = NCI Yeast Anticancer Drug Screen. Data for the rad50 strain (AID 155);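 further: 0% = growth of vehicle-only cultures of the same strain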; conditions: S. cerevisiae rad50 strain growth inhibition, stronger effect = higher value
Method in brief: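 Genetically altered yeast (DNA repair pathway); compound treatment; growth inhibition vs vehicle ctrl.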

[5] = NCI Yeast Anticancer Drug Screen. Data for the mec2-1 strain (AID 157); conditions: S. cerevisiae mec2-1 strain, stronger effect = higher value
Method in brief: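 mec2-1 yeast strain, carrying an alteration in DNA damage repair or cell cycle control, was exposed to compounds; growth inhibition was measured relative to vehicle-treated controls.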

[6] = NCI Yeast Anticancer Drug Screen. Data for the rad14 strain (AID 159);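 further: 0% = growth of vehicle-treated control cultures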; conditions: S. cerevisiae rad14 strain growth inhibition, stronger effect = higher value
Method in brief: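 Test compounds were applied to a repair-deficient yeast strain. Its growth was then compared with that of cultures given vehicle alone, and inhibition was expressed relative to those controls.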

[7] = NCI Yeast Anticancer Drug Screen. Data for the sgs1 mgt1 strain (AID 161);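 further: 0% = growth of cultures given vehicle only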; conditions: S. cerevisiae sgs1 mgt1 strain, stronger effect = higher value
Method in brief: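 Growth of a repair-deficient yeast mutant was monitored after compound treatment and expressed as inhibition relative to vehicle-treated cultures.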

[8] = NCI Yeast Anticancer Drug Screen. Data for the CLN2oe strain (AID 163);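 further: 0% = growth of vehicle-only control cultures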; conditions: S. cerevisiae CLN2oe strain, stronger effect = higher value
Method in brief: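 Yeast cells carrying a defined cell-cycle control alteration were exposed to test compounds. Growth inhibition was scored against vehicle-treated control cultures.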

[9] = NCI Yeast Anticancer Drug Screen. Data for the cln2 rad14 strain (AID 165);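 further: 0% = growth equal to vehicle treated cultures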; conditions: S. cerevisiae cln2 rad14 strain, stronger effect = higher value
Method in brief: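 Yeast carrying cln2 and rad14 alterations (cell cycle control and DNA damage repair) were exposed to compounds. Growth inhibition was measured against vehicle-treated controls.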

[10] = NCI Yeast Anticancer Drug Screen. Data for the bub3 strain (AID 167); conditions: S. cerevisiae bub3 mutant strain, stronger effect = higher value
Method in brief: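 Yeast carrying a defined mutation is treated with each compound, and growth is compared with that of vehicle-exposed cells to give inhibition.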

[11] = NCI Yeast Anticancer Drug Screen. Data for the wt2 strain (AID 169);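 further: 0% = growth of vehicle-treated yeast cultures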; conditions: S. cerevisiae wt2 strain growth inhibition, stronger effect = higher value
Method in brief: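 Yeast cells were exposed to test compounds, and growth inhibition was measured relative to vehicle-treated controls.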

[12] = NCI Yeast Anticancer Drug Screen. Data for the mlh1 strain (AID 171);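 further: 0% = growth of vehicle-treated control cultures of the same strain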; conditions: S. cerevisiae mlh1 strain growth inhibition, stronger effect = higher value
Method in brief: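 Yeast carrying a defined genetic alteration in DNA damage repair or cell cycle control were exposed to test compounds. Growth inhibition was measured relative to vehicle-treated controls.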

[13] = NCI Yeast Anticancer Drug Screen. Data for the sgs1 strain (AID 173);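 further: 0% = growth of vehicle-only control cultures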; conditions: S. cerevisiae sgs1 mutant, stronger effect = higher value
Method in brief: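 Yeast mutant strains carrying defined defects in DNA damage repair or cell cycle control were exposed to test compounds. Growth inhibition was scored against vehicle-treated controls.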

[14] = NCI Yeast Anticancer Drug Screen. Data for the mlh1 rad18 strain (AID 175); conditions: S. cerevisiae mlh1 rad18 strain growth inhibition, stronger effect = higher value
Method in brief: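 Growth inhibition of the yeast strain was measured after compound exposure and expressed relative to vehicle-treated controls. The strain carries defined defects in DNA damage repair.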

[15] = NCI Yeast Anticancer Drug Screen. Data for the wt1 strain (AID 149);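 further: 0% = growth of vehicle-treated wt1 cultures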; conditions: S. cerevisiae wt1 strain (SPY 50644) growth inhibition, stronger effect = higher value
Method in brief: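 wt1 yeast, compound-treated; % growth inhibition vs vehicle control.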

[16] = NCI Yeast Anticancer Drug Screen. Data for the rad18 strain (AID 177); conditions: S. cerevisiae rad18 mutant growth inhibition, stronger effect = higher value
Method in brief: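 Yeast carrying a defined DNA damage repair alteration were exposed to compounds. Growth inhibition was expressed relative to vehicle-treated controls.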

[17] = at 5.0 µM (retest, dose inferred, filed as 0.5)
[18] = at 50.0 µM (retest, dose inferred, filed as 5.0)

Measured: growth inhibition

O=C(Nc1ccccc1)C(=O)C(C(=O)c1ccccc1)C(c1ccccc1)c1ccccc1 (stereo unspecified)
active: [4]; [18] 86% | [4]; at 50.0 µM 82.5% | [5]; [18] 78% | [14]; [18] 74% | [14]; at 50.0 µM 79.8%
inactive: [1]; at 1.2 µM 8% | [1]; at 3.7 µM 10% | [1]; at 11.0 µM 15% | [1]; at 33.0 µM 23% | [1]; at 100.0 µM 36% | [2]; at 1.2 µM 0% | [2]; at 3.7 µM 0% | [2]; at 11.0 µM 1% | [2]; at 33.0 µM 2% | [2]; at 100.0 µM -1% | [3]; at 1.2 µM 2% | [3]; at 3.7 µM 1% | [3]; at 11.0 µM 5% | [3]; at 33.0 µM 8% | [3]; at 100.0 µM 42% | [4]; at 1.2 µM 1% | [4]; at 3.7 µM -6% | [4]; [17] 11% | [4]; at 11.0 µM -3% | [4]; at 33.0 µM 26% | [4]; at 100.0 µM 37% | [5]; at 1.2 µM 8% | [5]; at 3.7 µM 7% | [5]; [17] -11% | [5]; at 11.0 µM 10% | [5]; at 33.0 µM 22% | [5]; at 50.0 µM 15.9% | [5]; at 100.0 µM 35% | [6]; at 1.2 µM 3% | [6]; at 3.7 µM 0% | [6]; at 11.0 µM 5% | [6]; at 33.0 µM 18% | [6]; at 100.0 µM 36% | [7]; [17] -5% | [7]; [18] 20% | [7]; at 50.0 µM 29.4% | [8]; at 1.2 µM 5% | [8]; at 3.7 µM 2% | [8]; at 11.0 µM 6% | [8]; at 33.0 µM 24% | [8]; at 100.0 µM 39% | [9]; [17] 5% | [9]; [18] 53% | [9]; at 50.0 µM 41.2% | [10]; at 1.2 µM 2% | [10]; at 3.7 µM 0% | [10]; [17] -2% | [10]; at 11.0 µM 3% | [10]; at 33.0 µM 9% | [10]; [18] 33% | [10]; at 50.0 µM 58.3% | [10]; at 100.0 µM 18% | [11]; at 1.2 µM 1% | [11]; at 3.7 µM 2% | [11]; at 11.0 µM 2% | [11]; at 33.0 µM 12% | [11]; at 100.0 µM 43% | [12]; at 1.2 µM 3% | [12]; at 3.7 µM 2% | [12]; at 11.0 µM 3% | [12]; at 33.0 µM 16% | [12]; at 100.0 µM 31% | [13]; at 1.2 µM 2% | [13]; at 3.7 µM 3% | [13]; at 11.0 µM 3% | [13]; at 33.0 µM 32% | [13]; at 100.0 µM 56% | [14]; [17] -13%

CC(C)C1=CC2=C[C@H](O)[C@H]3C(C)(C)CCC[C@]3(C)C2=C(O)C1=O
inactive: [1]; at 1.2 µM 7% | [1]; at 3.7 µM 38% | [15]; at 1.2 µM -3% | [15]; at 3.7 µM 13% | [3]; at 1.2 µM -3% | [3]; at 3.7 µM -7% | [4]; at 1.2 µM -6% | [4]; at 3.7 µM 13% | [4]; [17] 29% | [5]; at 1.2 µM -3% | [5]; at 3.7 µM -1% | [5]; [17] 54% | [7]; [17] 68% | [8]; at 1.2 µM -4% | [8]; at 3.7 µM 4% | [9]; [17] 8% | [10]; at 1.2 µM 2% | [10]; at 3.7 µM 9% | [10]; [17] 41% | [11]; at 1.2 µM 15% | [11]; at 3.7 µM 57% | [12]; at 1.2 µM -13% | [12]; at 3.7 µM 23% | [13]; at 1.2 µM 8% | [13]; at 3.7 µM 15% | [14]; [17] 62% | [16]; at 1.2 µM -6% | [16]; at 3.7 µM 27%
active: [1]; at 11.0 µM 99% | [1]; at 33.0 µM 99% | [1]; at 100.0 µM 94% | [15]; at 11.0 µM 99% | [15]; at 33.0 µM 99% | [15]; at 100.0 µM 94% | [3]; at 11.0 µM 99% | [3]; at 33.0 µM 99% | [3]; at 100.0 µM 95% | [4]; at 11.0 µM 98% | [4]; at 33.0 µM 98% | [4]; [18] 98% | [4]; at 50.0 µM 92.8% | [4]; at 100.0 µM 93% | [5]; at 11.0 µM 95% | [5]; at 33.0 µM 99% | [5]; [18] 99% | [5]; at 50.0 µM 93.5% | [5]; at 100.0 µM 96% | [7]; [18] 98% | [7]; at 50.0 µM 93.3% | [8]; at 11.0 µM 76% | [8]; at 33.0 µM 99% | [8]; at 100.0 µM 95% | [9]; [18] 98% | [9]; at 50.0 µM 91.5% | [10]; at 11.0 µM 79% | [10]; at 33.0 µM 99% | [10]; [18] 98% | [10]; at 50.0 µM 92.3% | [10]; at 100.0 µM 96% | [11]; at 11.0 µM 99% | [11]; at 33.0 µM 98% | [11]; at 100.0 µM 96% | [12]; at 11.0 µM 99% | [12]; at 33.0 µM 99% | [12]; at 100.0 µM 94% | [13]; at 11.0 µM 99% | [13]; at 33.0 µM 98% | [13]; at 100.0 µM 95% | [14]; [18] 98% | [14]; at 50.0 µM 92.3% | [16]; at 11.0 µM 99% | [16]; at 33.0 µM 99% | [16]; at 100.0 µM 92%
